Assay results: the supplement of paper PMC3334620
Whole data set: some 33,000 sequences, median “E-score (-0.5 to 0.5)” near -0.04, cut for the highest 2% near 0.36. Many of the other results were omitted from the sample, so the highest values are more common in it than they were.

Molecular target: T1, Hmlalpha2 (UniProt P0CY09)
T1 sequence: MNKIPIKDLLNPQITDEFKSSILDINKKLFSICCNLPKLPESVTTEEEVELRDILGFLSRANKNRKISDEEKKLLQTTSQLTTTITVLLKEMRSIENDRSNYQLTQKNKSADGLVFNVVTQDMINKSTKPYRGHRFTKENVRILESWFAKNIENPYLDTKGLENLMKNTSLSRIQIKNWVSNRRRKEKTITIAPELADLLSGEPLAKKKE
Assay: PBM E-score (8-mer binding enrichment) (E-score (-0.5 to 0.5)); higher = stronger / more preferred TF binding
Settings: protein concentration: 200 nM; construct: GST-full length
Method: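 Universal 'all 10-mer' protein binding microarrays (Agilent AMADID 015681) probed with GST-tagged S. cerevisiae TFs (full-length or DBD) made by in vitro transcription/translation (PURExpress), about 100-200 nM. Bound TF was detected with fluorescent anti-GST. Each ungapped 8-mer (which stands for itself and its reverse complement) is scored by the PBM enrichment score (E-score), a modified Wilcoxon-Mann-Whitney statistic from -0.5 to +0.5, computed with the Universal PBM Analysis Suite. Scale: above 0.35 generally sequence-specific binding.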

| Sequence | PBM E-score |
| --- | --- |
| AATCGTAC | 0.102 |
| GATTACAC | 0.483 |
| TAAATACA | 0.434 |
| GTCAAGTA | 0.201 |
| CTGTGTGA | 0.247 |
| GTTATGAA | 0.186 |
| AAGAGGGA | -0.246 |
| AGTGAACA | 0.154 |
| TCTTTAAA | 0.0801 |
| AAATGTAG | 0.113 |
| CCTTACAC | 0.334 |
| AACCCTAC | -0.0838 |
| AAACATAA | 0.348 |
| TAGCGTAA | 0.278 |
| AATGGAGT | -0.0239 |
| AATTAGAA | 0.0299 |
| CACATGTC | 0.22 |
| AAACGTGG | -0.0689 |
| ACATGACG | 0.379 |
| ATGTTAAC | 0.448 |
| GTCGCGGA | -0.252 |
| CTATTACC | -0.0498 |
| CCTTAAAC | -0.15 |
| AAGGAGCA | -0.237 |
| ACGAGGAA | 0.0596 |

| Sequence | PBM E-score |
| --- | --- |
| GATTGTAA | 0.247 |
| ATACGTAA | 0.379 |
| GTTGCGTA | 0.378 |
| AACACATG | 0.363 |
| ACCACGGG | -0.213 |
| GAAGTCTC | -0.247 |
| GAATTATA | 0.113 |
| ATCATGCG | -0.0811 |
| ACATGTTA | 0.461 |
| AATTTTAC | 0.347 |
| ATCTGTGG | -0.267 |
| ACGTAGAT | 0.267 |
| TACAACAA | 0.343 |
| AAATTACA | 0.424 |
| CGCCTGGC | -0.0832 |
| GAGGGAAC | -0.165 |
| ATTTACTC | 0.301 |
| ATTTACGC | 0.347 |
| CTCGTGTC | 0.257 |
| GACACGCA | 0.301 |
| GGCAGCCC | -0.418 |
| AAAGAAAT | 0.175 |
| CCACATGA | 0.109 |
| ATGTATCG | 0.323 |
| CTTATGCA | 0.135 |

| Sequence | PBM E-score |
| --- | --- |
| TTACACAA | 0.478 |
| ACATAACA | 0.434 |
| CTGGCGAA | -0.103 |
| GACGGTCA | -0.196 |
| GGCAGTTA | 0.0486 |
| GCCAGACA | -0.163 |
| GTACTACA | 0.369 |
| ACGTAACC | 0.22 |
| CTTGCGTA | 0.286 |
| TGTAGAAA | 0.429 |
| ATGTACAC | 0.43 |
| CCCACCAC | -0.191 |
| AACACGGT | 0.402 |
| GTCATGTA | 0.442 |
| CCCGTGTA | 0.451 |
| GATTACGC | 0.345 |
| TAATGTAA | 0.431 |
| TAACATCA | 0.338 |
| AACACATA | 0.39 |
| GTATGTTA | 0.414 |
| ATGCGTAA | 0.375 |
| ACATGGGC | 0.342 |
| TGTTGTAA | 0.401 |
| CACATGCG | 0.141 |
| AAATGCAG | -0.012 |

| Sequence | PBM E-score |
| --- | --- |
| ATACGGTC | -0.0524 |
| AGATGGTG | -0.0243 |
| GACGCGTA | 0.383 |
| AACGCGTA | 0.359 |
| GCAAGCGA | 0.0703 |
| ACGTAAAA | 0.388 |
| CCGTTAAC | 0.0773 |
| CTGGGAGA | -0.262 |
| ACTTGTAC | 0.12 |
| AACCCGAT | 0.0593 |
| AAACATCT | 0.202 |
| ATTGTACC | 0.0764 |
| ACCATGCT | 0.0386 |
| CACATTGA | 0.097 |
| GGTGCTCA | -0.179 |
| ATTTAGCC | 0.0155 |
| ATTAACGA | 0.317 |
| ATATTACA | 0.439 |
| ATTAGTAA | 0.206 |
| CCCCCCGG | -0.366 |
| AACGAAGT | 0.0804 |
| GGTTAAGA | 0.148 |
| CCGTAAAC | 0.199 |
| CTTGTAAA | 0.452 |
| AGTAACAT | 0.295 |

| Sequence | PBM E-score |
| --- | --- |
| GATGAAGC | -0.157 |
| CAATGTAG | 0.172 |
| AAATACAA | 0.347 |
| ACTACATA | 0.378 |
| AGCACGCA | 0.0284 |
| GGTATTAA | 0.083 |
| GCTGTATA | 0.153 |
| GCATACAC | 0.256 |
| AGTGCTCG | -0.187 |
| CGGTCAGA | -0.199 |
| GCATTACA | 0.428 |
| CCACGGTC | -0.326 |
| AACATACG | 0.363 |
| AAACACGT | 0.361 |
| TAATTTCA | 0.182 |
| ATGAGCAC | -0.067 |
| GTTACAGA | 0.0217 |
| AGAACTAA | 0.189 |
| GCCAGGAC | -0.269 |
| AGAACACA | 0.268 |
| CAACGGTC | -0.0538 |
| AATTAACA | 0.425 |
| GAACATAA | 0.191 |
| TTCTGAAA | 0.0341 |
| ACTCCTCC | -0.17 |

| Sequence | PBM E-score |
| --- | --- |
| ATGTATCC | 0.294 |
| CTCATGGA | -0.142 |
| CACATGAC | 0.267 |
| CAGCATTA | 0.109 |
| CCAACACC | -0.206 |
| CCCCGCAC | -0.201 |
| GCATAACA | 0.307 |
| CTACATAC | 0.327 |
| GCCATTTA | 0.00861 |
| CGAATTCA | -0.0293 |
| CAAGATGA | -0.0169 |
| GGTATGTA | 0.4 |
| AGAATGGG | -0.307 |
| AATACATA | 0.444 |
| AATGTACC | 0.166 |
| TCAGTACA | 0.227 |
| CTATTGCA | 0.117 |
| CACGTGAA | 0.108 |
| GTATACAA | 0.291 |
| GGACCTTA | -0.238 |
| CACATACA | 0.33 |
| GCAGTGTA | 0.292 |
| CCTGTAGA | 0.0876 |
| CGTGTCAG | 0.273 |
| TGGTCCAA | -0.192 |

| Sequence | PBM E-score |
| --- | --- |
| AGGAAACC | -0.0996 |
| CTCAACAA | 0.302 |
| AGTGCACC | -0.2 |
| CTTGAGGA | -0.227 |
| GACGTGGA | -0.209 |
| GTACGACA | 0.196 |
| CTTTACAA | 0.38 |
| CACCGCTA | -0.0146 |
| ACGTTATC | 0.145 |
| CTGTAGAC | 0.104 |
| GCCTGCCA | -0.0217 |
| ATGGGACG | -0.19 |
| ACCTACTA | 0.081 |
| CCATGATA | -0.142 |
| AAACGTGT | 0.375 |
| CGGGTCCA | -0.262 |
| AACGTGTA | 0.455 |
| ATTAACCC | 0.0714 |
| CACGTAAA | 0.405 |
| TCTGTAAA | 0.278 |
| GTATACAC | 0.416 |
| GAAATAGC | -0.0263 |
